Assay results taken from PubChem BioAssay AID374 (University of Pittsburgh Molecular Library Screening Center, 2006).
Among all 65,000 compounds or so, about 100 (0.15%) were called active. The full list was thinned out, with actives kept by preference. Values without a mark were called inactive.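 Rule for the calls: active = inhibition above about 50% (limit read from the data); inconclusive = inhibition over screen mean plus 3 SD, below that limit; inactive = the rest.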

molecular target: Dual specificity protein phosphatase 1 (Homo sapiens) (UniProt P28562); experiment: MKP-1 phosphatase inhibitors, primary screen, biochemical, in vitro (AID 374); details: recombinant MKP-1, OMFP hydrolysis fluorescence; stronger effect = higher value;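 compounds tested at a single concentration somewhere between 10 and 100 µM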;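 note: 0% = DMSO max control wells and 100% = wells with enzyme stopped by NaOH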
Sequence (P28562 whole entry, looked up): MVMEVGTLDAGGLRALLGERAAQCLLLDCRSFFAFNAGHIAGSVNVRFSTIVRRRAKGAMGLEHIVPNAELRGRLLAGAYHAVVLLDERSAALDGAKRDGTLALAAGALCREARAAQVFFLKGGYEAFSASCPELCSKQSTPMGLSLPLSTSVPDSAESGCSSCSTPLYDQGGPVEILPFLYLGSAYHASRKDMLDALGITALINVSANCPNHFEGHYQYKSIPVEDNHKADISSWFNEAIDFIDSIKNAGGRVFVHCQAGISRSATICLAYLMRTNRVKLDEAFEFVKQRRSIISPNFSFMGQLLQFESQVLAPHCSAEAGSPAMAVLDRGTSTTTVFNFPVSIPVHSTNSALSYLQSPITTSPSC

For `COC(=O)N(c1ccc(OC)cc1)P1(=S)OCCC(C)O1` (stereo not given), the inhibition was 100% (active).

In order of falling inhibition:
1. CCOC(=O)c1c(N)n(Cc2ccccc2)c2nc3ccccc3nc12  32.1%
2. CCc1nc2ccccc2c(=O)n1-c1cccc(OC)c1  2.83%
3. CCN(CC)CCOC(=O)c1cc2cc(COC)ccc2o1  2.26%
4. COC(=O)C(c1ccccc1)N1CCCCCC1 (stereo not given)  -10.8%
